Measured values taken from the supplement of paper PMC10849652.
Targets with a hit are over-represented here; the source holds about 8,800 in all. About 0.5% of all pairs of compound and target were hits.

How the values were obtained:
Assay in all cases: log2 fold change, soluble protein after heating vs DMSO (PISA); higher = thermal stabilisation; K562 lysate, 10 uM; active = over 0.2 and 3.5 SD of the protein, either way, in both replicates (recomputed)
erlotinib = compound: C#Cc1cccc(Nc2ncnc3cc(OCCOC)c(OCCOC)cc23)c1 [erlotinib]
Procedure, shortened: (§1)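 A 30 min treatment with 10 μM compound was applied to crude K562 extract at 1 mg/mL protein in PBS pH 7.4 with 1 mM MgCl2. Heating for 3 min spanned 48°C-58°C, after which aliquots were pooled, adjusted to 0.5% NP-40 at 4°C and spun at 21,000xg for 90 min. TMTpro 16plex LC-MS/MS of the supernatant, with channel sums equalised, gave values recorded as log-two fold change in thermal stability against solvent controls, from duplicates.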

[1] = compound: C/C(=N\NC(=O)C1=CC(=CC=C1)S(=O)(=O)N2CCOCC2)/C3=C(C=CC(=C3)Cl)O
Procedure, shortened: as §1

[2] = compound: C1=CC(=CC=C1C2=NC3=C(N2)C=C(C=C3)C(=O)N)OC4=CC=C(C=C4)Cl
Procedure, shortened: as §1

[3] = compound: C1=CC2=C(C=CC(=C2)/C=C\3/C(=O)NC(=NCC4=CC=CS4)S3)N=C1
Procedure, shortened: as §1

[4] = compound: C1=CC2=NC=CN=C2C=C1/C=C/3\C(=O)NC(=O)S3
Procedure, shortened: as §1

[5] = compound: C1=CC=C(C=C1)C2=NC(=C(N2)C3=CC=NC=C3)C4=CC(=C(C=C4)Cl)O
Procedure, shortened: as §1

[6] = compound: C1=CC=C2C(=C1)C3=NNC4=CC=CC(=C43)C2=O
Procedure, shortened: as §1

[7] = compound: C1CCN(C1)C(=O)NC2=CC=CC(=C2)NC3=NC=C(C(=N3)NCCC4=CN=CN4)Br
Procedure, shortened: as §1

[8] = compound: C1CN(CCC1(CC2=CC=C(C=C2)Cl)N)C3=NC=NC4=C3C=CN4
Procedure, shortened: as §1

IRAK-1-4 Inhibitor I = compound: C1COCCN1CCN2C3=CC=CC=C3N=C2NC(=O)C4=CC(=CC=C4)[N+](=O)[O-] [IRAK-1-4 Inhibitor I]
Procedure, shortened: as §1

ibrutinib = compound: C=CC(=O)N1CCC[C@@H](n2nc(-c3ccc(Oc4ccccc4)cc3)c3c(N)ncnc32)C1 [ibrutinib]
Procedure, shortened: as §1

[9] = compound: CC(=O)c1cnc2ccc(-c3cc(Cl)c(O)c(Cl)c3)nc2c1N[C@H]1CC[C@H](CN(C)C)CC1
Procedure, shortened: as §1

ralimetinib = compound: CC(C)(C)Cn1c(N)nc2ccc(-c3[nH]c(C(C)(C)C)nc3-c3ccc(F)cc3)nc21 [ralimetinib]
Procedure, shortened: as §1

[10] = compound: CC(C)(O)CC(=O)NCCn1ccc2ncnc(Nc3ccc(Oc4cccc(C(F)(F)F)c4)c(Cl)c3)c21
Procedure, shortened: as §1

[11] = compound: CC(C)C1=C2N=C(C=C(N2N=C1)NCC3=CC=CC=C3)NCCCCCCN
Procedure, shortened: as §1

[12] = compound: CC1=C(C(CC(=O)N1)C2=CC=C(C=C2)C(F)(F)F)C(=O)NC3=C(C=C4C(=C3)C=NN4)F
Procedure, shortened: as §1

[13] = compound: CC1=C(C2=C(C=C1)C(=O)C3=CC=CC=C3N2CCCN)C
Procedure, shortened: as §1

[14] = compound: CC1=C(C=C(C=C1)NC(=O)C2=CC(=CC=C2)C(C)(C)C#N)NC3=CC4=C(C=C3)N=CN(C4=O)C
Procedure, shortened: as §1

[15] = compound: CC1=C(C=C(C=C1)NC(=O)C2=CC(=CC=C2)N(C)C)NC(=O)C3=CC=C(C=C3)O
Procedure, shortened: as §1

[16] = compound: CC1=CC=C(C=C1)SC2=C3C=C(SC3=CN=C2)C(=O)N
Procedure, shortened: as §1

Measured: log2 fold change

ASB6 (UniProt Q9NWX5)
UniProt Q9NWX5, sequence (Q9NWX5 whole entry, looked up): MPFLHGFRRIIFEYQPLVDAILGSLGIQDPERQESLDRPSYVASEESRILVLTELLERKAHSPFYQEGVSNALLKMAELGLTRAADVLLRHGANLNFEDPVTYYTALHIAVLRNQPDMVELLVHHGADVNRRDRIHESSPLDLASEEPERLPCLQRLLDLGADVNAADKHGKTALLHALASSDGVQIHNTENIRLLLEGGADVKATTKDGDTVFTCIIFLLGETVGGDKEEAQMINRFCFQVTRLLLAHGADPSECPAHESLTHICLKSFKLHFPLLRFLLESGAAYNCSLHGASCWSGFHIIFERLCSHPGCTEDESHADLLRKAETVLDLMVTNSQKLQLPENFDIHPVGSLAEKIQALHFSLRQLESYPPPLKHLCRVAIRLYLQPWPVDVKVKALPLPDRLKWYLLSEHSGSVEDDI
inactive: erlotinib 0.038 | [1] -0.311 | [2] 0.04 | [3] -0.094 | [4] -0.005 | [5] 0.06 | [6] 0.092 | [7] -0.053 | [8] 0.327 | IRAK-1-4 Inhibitor I 0.002 | ibrutinib -0.04 | [9] -0.087 | ralimetinib 0.027 | [10] -0.013 | [11] 0.001 | [12] -0.13 | [13] -0.007 | [14] 0.055 | [15] -0.052 | [16] 0.01

ASNS (UniProt P08243)
inactive: erlotinib 0.024 | [1] 0.067 | [2] -0.019 | [3] -0.007 | [4] 0.017 | [5] -0.023 | [6] -0.018 | [7] 0.016 | [8] 0.038 | IRAK-1-4 Inhibitor I 0.011 | ibrutinib 0.012 | [9] 0.015 | ralimetinib -0.014 | [10] 0.012 | [11] 0.052 | [12] -0.017 | [13] 0.04 | [14] 0.016 | [15] 0.014 | [16] 0.047

ALDH2 (UniProt P05091)
UniProt P05091, sequence (P05091 whole entry, looked up): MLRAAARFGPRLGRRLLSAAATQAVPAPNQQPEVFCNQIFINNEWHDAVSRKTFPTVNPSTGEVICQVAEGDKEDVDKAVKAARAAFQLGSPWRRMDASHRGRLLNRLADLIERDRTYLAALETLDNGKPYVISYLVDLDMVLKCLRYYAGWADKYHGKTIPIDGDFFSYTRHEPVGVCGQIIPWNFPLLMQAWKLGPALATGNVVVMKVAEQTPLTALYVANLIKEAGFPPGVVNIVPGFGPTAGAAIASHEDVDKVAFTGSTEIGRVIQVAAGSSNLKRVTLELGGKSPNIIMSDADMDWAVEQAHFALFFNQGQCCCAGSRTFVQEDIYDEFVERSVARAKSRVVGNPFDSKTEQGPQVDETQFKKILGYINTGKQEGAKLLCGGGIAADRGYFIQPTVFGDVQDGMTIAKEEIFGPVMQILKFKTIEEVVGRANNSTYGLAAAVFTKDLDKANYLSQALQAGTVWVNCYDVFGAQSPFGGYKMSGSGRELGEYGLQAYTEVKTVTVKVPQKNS
inactive: erlotinib -0.048 | [1] 0.009 | [2] -0.062 | [3] 0.03 | [4] 0.042 | [5] -0.016 | [6] 0.175 | [7] 0.011 | [8] 0.023 | IRAK-1-4 Inhibitor I 0.003 | ibrutinib -0.001 | [9] 0.081 | ralimetinib 0.002 | [10] -0.012 | [11] 0.199 | [12] -0.013 | [13] 0.014 | [14] -0.081 | [15] 0 | [16] 0.01

AIP (UniProt O00170)
UniProt O00170, sequence (O00170 whole entry, looked up): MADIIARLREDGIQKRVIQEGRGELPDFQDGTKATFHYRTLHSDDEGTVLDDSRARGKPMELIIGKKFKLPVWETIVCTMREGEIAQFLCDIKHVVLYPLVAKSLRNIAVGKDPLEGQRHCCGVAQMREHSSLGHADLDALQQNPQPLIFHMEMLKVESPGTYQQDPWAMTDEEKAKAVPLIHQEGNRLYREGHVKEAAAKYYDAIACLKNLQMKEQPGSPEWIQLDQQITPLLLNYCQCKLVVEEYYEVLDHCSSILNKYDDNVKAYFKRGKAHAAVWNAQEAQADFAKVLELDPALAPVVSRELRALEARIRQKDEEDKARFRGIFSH
inactive: erlotinib -0.006 | [1] -0.032 | [2] -0.015 | [3] -0.004 | [4] -0.012 | [5] 0.018 | [6] 0.026 | [7] -0.002 | [8] 0.016 | IRAK-1-4 Inhibitor I -0.012 | ibrutinib 0.019 | [9] -0.004 | ralimetinib -0.022 | [10] -0.003 | [11] -0.012 | [12] -0.011 | [13] -0.017 | [14] 0.011 | [15] 0 | [16] -0.023

AGO4 (UniProt Q9HCK5)
inactive: erlotinib -0.038 | [1] -0.008 | [2] 0.031 | [3] -0.02 | [4] -0.031 | [5] 0.009 | [6] -0.015 | [7] 0.009 | [8] 0.016 | IRAK-1-4 Inhibitor I -0.009 | ibrutinib 0.034 | [9] -0.035 | ralimetinib 0.022 | [10] -0.011 | [11] -0.049 | [12] 0.025 | [13] 0.05 | [14] 0 | [15] -0.013 | [16] -0.024

AGPS (UniProt O00116)
UniProt O00116, sequence (O00116 whole entry, looked up): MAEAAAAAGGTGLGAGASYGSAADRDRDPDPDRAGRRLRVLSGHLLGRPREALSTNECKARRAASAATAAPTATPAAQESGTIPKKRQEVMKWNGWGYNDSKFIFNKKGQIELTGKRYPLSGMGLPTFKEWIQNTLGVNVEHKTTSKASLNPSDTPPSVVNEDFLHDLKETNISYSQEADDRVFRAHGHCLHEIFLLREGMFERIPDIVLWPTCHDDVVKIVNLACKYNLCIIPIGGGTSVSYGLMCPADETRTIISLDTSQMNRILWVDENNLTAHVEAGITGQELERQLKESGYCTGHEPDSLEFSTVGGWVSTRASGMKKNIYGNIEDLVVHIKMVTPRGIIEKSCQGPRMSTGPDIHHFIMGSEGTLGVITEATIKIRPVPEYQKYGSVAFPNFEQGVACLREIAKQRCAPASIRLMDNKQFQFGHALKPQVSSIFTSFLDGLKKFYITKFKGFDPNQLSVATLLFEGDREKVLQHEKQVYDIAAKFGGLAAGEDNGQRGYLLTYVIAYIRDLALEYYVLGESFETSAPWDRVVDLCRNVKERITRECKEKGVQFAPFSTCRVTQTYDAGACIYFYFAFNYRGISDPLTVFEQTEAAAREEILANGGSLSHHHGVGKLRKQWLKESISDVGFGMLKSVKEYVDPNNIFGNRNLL
inactive: erlotinib 0.033 | [1] -0.086 | [2] -0.014 | [3] 0.037 | [4] 0.019 | [5] -0.039 | [6] -0.082 | [7] -0.034 | [8] 0.015 | IRAK-1-4 Inhibitor I 0.023 | ibrutinib 0.01 | [9] -0.004 | ralimetinib -0.013 | [10] -0.07 | [11] -0.065 | [12] 0.012 | [13] 0.025 | [14] -0.177 | [15] -0.005 | [16] -0.02

ABHD17B (UniProt Q5VST6)
UniProt Q5VST6, sequence (Q5VST6 whole entry, looked up): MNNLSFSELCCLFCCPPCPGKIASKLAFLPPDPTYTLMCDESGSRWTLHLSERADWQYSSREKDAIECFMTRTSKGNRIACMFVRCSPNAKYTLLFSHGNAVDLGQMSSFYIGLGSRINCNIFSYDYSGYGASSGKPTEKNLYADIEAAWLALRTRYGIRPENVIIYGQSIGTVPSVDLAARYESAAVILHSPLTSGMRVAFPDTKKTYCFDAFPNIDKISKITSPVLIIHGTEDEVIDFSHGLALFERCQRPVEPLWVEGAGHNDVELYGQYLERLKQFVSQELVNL
inactive: erlotinib -0.08 | [1] -0.047 | [2] -0.011 | [3] 0.044 | [4] -0.043 | [5] 0 | [6] 0.021 | [7] 0.064 | [8] -0.111 | IRAK-1-4 Inhibitor I 0.014 | ibrutinib 0.067 | [9] -0.031 | ralimetinib -0.053 | [10] -0.037 | [11] -0.036 | [12] -0.076 | [13] 0.001 | [14] 0.013 | [15] 0.127 | [16] 0.018

AK2 (UniProt P54819)
inactive: erlotinib -0.011 | [1] -0.052 | [2] 0.035 | [3] -0.002 | [4] 0.002 | [5] 0.016 | [6] 0.014 | [7] -0.008 | [8] -0.002 | IRAK-1-4 Inhibitor I 0.005 | ibrutinib 0.054 | [9] -0.022 | ralimetinib -0.013 | [10] 0.027 | [11] 0.018 | [12] -0.018 | [13] 0.003 | [14] -0.018 | [15] -0.031 | [16] -0.024

ACACB (UniProt O00763)
UniProt O00763, sequence (O00763 whole entry, looked up): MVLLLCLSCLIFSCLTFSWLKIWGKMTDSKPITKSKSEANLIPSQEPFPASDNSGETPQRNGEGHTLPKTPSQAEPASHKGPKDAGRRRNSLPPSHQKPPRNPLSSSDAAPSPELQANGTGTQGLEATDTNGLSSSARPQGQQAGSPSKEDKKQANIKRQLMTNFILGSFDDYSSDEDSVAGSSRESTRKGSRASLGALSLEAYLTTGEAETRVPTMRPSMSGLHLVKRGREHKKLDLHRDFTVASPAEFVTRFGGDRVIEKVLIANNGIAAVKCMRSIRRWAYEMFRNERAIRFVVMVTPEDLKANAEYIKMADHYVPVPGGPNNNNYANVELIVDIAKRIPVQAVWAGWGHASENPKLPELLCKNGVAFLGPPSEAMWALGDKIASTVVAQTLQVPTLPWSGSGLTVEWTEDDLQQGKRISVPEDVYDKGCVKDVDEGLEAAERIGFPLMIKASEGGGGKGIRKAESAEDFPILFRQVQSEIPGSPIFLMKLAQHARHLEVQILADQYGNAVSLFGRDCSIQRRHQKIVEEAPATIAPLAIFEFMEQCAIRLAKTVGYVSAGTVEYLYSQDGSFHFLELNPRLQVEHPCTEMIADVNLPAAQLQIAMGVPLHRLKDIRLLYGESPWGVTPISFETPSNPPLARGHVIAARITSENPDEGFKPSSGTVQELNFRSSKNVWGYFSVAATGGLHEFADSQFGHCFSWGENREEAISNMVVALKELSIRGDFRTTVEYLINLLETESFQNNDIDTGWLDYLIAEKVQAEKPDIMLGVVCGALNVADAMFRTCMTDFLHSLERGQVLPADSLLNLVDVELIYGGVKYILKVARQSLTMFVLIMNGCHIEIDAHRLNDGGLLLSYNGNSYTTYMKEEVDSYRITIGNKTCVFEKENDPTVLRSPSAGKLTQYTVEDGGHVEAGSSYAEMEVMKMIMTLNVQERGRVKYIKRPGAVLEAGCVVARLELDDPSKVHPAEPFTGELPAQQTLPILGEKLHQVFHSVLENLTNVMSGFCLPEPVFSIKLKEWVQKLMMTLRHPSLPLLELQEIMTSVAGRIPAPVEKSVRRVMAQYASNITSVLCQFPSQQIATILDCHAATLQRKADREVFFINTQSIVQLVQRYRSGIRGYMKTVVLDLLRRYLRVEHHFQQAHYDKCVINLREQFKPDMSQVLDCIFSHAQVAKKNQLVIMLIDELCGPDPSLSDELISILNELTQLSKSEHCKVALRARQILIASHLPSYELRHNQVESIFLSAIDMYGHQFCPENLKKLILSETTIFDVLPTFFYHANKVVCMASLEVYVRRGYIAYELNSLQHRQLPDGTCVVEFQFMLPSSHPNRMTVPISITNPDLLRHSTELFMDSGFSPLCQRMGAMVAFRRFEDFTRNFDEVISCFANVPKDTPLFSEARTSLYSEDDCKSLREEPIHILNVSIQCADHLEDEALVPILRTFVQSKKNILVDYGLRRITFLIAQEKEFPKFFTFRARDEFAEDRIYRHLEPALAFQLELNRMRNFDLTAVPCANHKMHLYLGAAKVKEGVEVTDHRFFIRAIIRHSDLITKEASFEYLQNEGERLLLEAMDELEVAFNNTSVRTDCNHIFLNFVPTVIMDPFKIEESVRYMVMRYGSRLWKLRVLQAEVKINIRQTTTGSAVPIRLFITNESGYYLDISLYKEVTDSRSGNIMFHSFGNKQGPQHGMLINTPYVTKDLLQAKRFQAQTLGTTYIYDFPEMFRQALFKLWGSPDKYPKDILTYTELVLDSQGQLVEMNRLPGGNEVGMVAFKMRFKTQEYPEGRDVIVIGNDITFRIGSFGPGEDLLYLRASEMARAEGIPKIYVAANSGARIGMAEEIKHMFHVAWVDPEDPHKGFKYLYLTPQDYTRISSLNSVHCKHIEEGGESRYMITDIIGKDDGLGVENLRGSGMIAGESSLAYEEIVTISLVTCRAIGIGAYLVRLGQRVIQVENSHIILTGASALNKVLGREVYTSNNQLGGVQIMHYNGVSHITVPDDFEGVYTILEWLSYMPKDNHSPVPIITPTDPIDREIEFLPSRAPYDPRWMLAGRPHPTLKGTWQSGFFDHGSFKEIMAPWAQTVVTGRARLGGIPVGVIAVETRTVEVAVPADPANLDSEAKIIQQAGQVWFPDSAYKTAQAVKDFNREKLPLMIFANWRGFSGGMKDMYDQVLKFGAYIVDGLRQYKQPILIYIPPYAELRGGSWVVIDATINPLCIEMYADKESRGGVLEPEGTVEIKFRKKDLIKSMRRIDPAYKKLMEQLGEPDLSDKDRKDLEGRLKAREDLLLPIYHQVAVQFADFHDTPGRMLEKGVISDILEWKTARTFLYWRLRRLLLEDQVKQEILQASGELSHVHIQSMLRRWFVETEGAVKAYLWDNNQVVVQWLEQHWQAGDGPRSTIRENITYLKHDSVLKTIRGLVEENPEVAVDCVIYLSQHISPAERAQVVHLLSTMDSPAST
inactive: erlotinib 0.042 | [1] 0.097 | [2] -0.025 | [3] 0.018 | [4] -0.02 | [5] -0.01 | [6] -0.008 | [7] -0.005 | [8] 0.015 | IRAK-1-4 Inhibitor I 0.025 | ibrutinib 0.051 | [9] 0.018 | ralimetinib 0.069 | [10] 0.032 | [11] 0.014 | [12] -0.036 | [13] 0.015 | [14] 0.021 | [15] 0.052 | [16] 0.022

AK1 (UniProt P00568)
UniProt P00568, sequence (P00568 whole entry, looked up): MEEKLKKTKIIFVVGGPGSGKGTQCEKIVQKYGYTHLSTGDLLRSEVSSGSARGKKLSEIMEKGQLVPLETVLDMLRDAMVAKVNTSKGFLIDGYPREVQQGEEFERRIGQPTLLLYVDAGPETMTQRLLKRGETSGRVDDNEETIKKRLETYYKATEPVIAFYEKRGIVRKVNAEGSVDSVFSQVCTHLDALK
inactive: erlotinib -0.023 | [1] 0.002 | [2] 0.014 | [3] -0.036 | [4] 0.002 | [5] -0.004 | [6] 0.047 | [7] 0.067 | [8] -0.003 | IRAK-1-4 Inhibitor I -0.002 | ibrutinib -0.001 | [9] 0.006 | ralimetinib 0.006 | [10] -0.021 | [11] -0.029 | [12] -0.008 | [13] 0.043 | [14] -0.024 | [15] -0.002 | [16] 0.009
